The results in this text go back to PubChem BioAssay (NCATS).

“And” between values parts separate entries of the source, which are not always exact repeats. Identical values can stand only once. Records with an inconclusive call do not appear. The source made the active and inactive calls. Unless noted, calls follow the shape of the dose curve; as a rule, active = well fitted curve in the direction sought with a large enough effect; inconclusive = small, poorly fitted or top-dose-only effect, or another doubt; inactive = no such curve, though single readings can be large; an effect the other way counts as inactive or inconclusive.

A short description of test [1]: Cell Viability - LYMP2-014 (AID 983).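 Also: cells exposed to compound for 24 h at 37 °C; plate controls were DMSO only for no effect and 92 µM tetraoctylammonium bromide for full effect; nearly all actives have a fitted effect of over 50% in size.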 The method in brief:
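Decrease in intracellular ATP after 24 hr treatment at 37 C, measured by luciferase luminescence, indicated cytotoxicity. Concentration-response data were fitted with the standard Hill equation to give AC50.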

Test [2] can be described thus: Cell Viability - LYMP2-016 (AID 984).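 Also: cells exposed to compound for 24 hours at 37 °C; % is scaled to controls: 0 for no effect and ±100 for the full control effect; nearly all actives have a fitted effect of over 55% in size.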 The method in brief: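 Cells were seeded at 2500 per well and rested 5 hr before a 24 hr compound exposure at 37 C. Viability was then gauged as cellular ATP by luciferase luminescence, with AC50 values fitted to the Hill equation.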
Test [3] is described as follows: Cell Viability - LYMP2-018 (AID 985).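 Also: plate controls were DMSO only for no effect and tetraoctylammonium bromide at 92 µM for full effect; nearly all actives have a fitted effect of over 50% in size.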 The method in brief:
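Acute cytotoxicity is scored as a concentration-dependent drop in intracellular ATP after 24 hr exposure of the lymphoblastoid line in complete culture medium, measured by luciferase luminescence. Potency is expressed as AC50 from Hill modelling.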

Test [4] can be described thus: Cell Viability - LYMP2-020 (AID 986).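 Also: cells exposed to compound for 24 h at 37 °C; plate controls were DMSO only for no effect and tetraoctylammonium bromide at 92 µM for full effect; nearly all actives have a fitted effect of over 55% in size.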 Summed up: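 Acute cytotoxicity in a human lymphoblastoid line is scored as a concentration-dependent fall in cellular ATP after 24 hr at 37 C in complete medium. The positive control is tetraoctylammonium bromide, and potency is given as Hill-fit AC50.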
Test [5] can be described thus: Cell Viability - LYMP2-022 (AID 987). Also: nearly all actives have a fitted effect of over 55% in size. Also: potency is read from the fitted curve at half-maximal effect. Summed up:
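Acute toxicity in a human lymphoblastoid line is scored as decreased intracellular ATP after 24 hr compound treatment at 37 C. ATP is measured by CellTiter-Glo luminescence; curves are fitted with the Hill equation to give AC50.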

The nature of test [6]: Cell Viability - LYMP2-024 (AID 988). Also: nearly all actives have a fitted effect of over 60% in size. Also: potency is read from the fitted curve at half-maximal effect. Summed up:
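Acute toxicity is measured as concentration-dependent loss of intracellular ATP in a human lymphoblastoid line treated 24 hours at 37 C. Luciferase luminescence quantifies ATP; AC50 values come from standard Hill-equation modelling.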

A short description of test [7]: Cell Viability - LYMP2-026 (AID 989).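 Also: cells exposed to compound for 24 h at 37 °C; % is scaled to controls: 0 for no effect and ±100 for the full control effect; nearly all actives have a fitted effect of over 50% in size.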 The method in brief:
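Concentration-dependent loss of intracellular ATP in human lymphoblastoid cells after 24 hr at 37 C, quantified by luciferase luminescence. AC50 derived from standard Hill equation.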

A short description of test [8]: Cell Viability - LYMP1-002 - Assay at 24 hr (AID 993). Also: % is scaled to controls: 0 for no effect and ±100 for the full control effect. Summed up: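 qHTS, LYMP1-002 lymphoblastoid, 24 h cpd, 37 C, CellTiter-Glo ATP luminescence; AC50 via Hill eq.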
The nature of test [9]: Cell Viability - LYMP1-002 - Assay at 40 hr (AID 994).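 Also: 0% = DMSO only and full inhibition = 92 µM tetraoctylammonium bromide; nearly all actives have a fitted effect of over 60% in size.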 The method in brief:
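Viability in the human lymphoblastoid line was measured as intracellular ATP via CellTiter-Glo after 40 hr compound exposure. Tetraoctylammonium bromide served as positive control.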

Test [10] can be described thus: qHTS Assay for Lipid Storage Modulators (AID 1519; calls by dose curve; as to activity change, negative = inhibition: % is scaled to controls: 0 for no effect and ±100 for the full control effect). Particulars: Drosophila S3 cells, BODIPY lipid droplet/cell ratio, laser cytometry, cells loaded with oleic acid. The method in brief:
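Cells seeded at 5,000 per well were treated with compounds over a concentration series and loaded with oleic acid (400 uM, as added). Lipid droplet fluorescence (488 nm excitation, 500-530 nm channel) was read by laser-scanning cytometry and normalized to 20 uM Triacsin C.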
Background: Quantitative high-throughput screening tests each substance at several concentrations.

The target of test [11] is Alpha-galactosidase A (Homo sapiens) (UniProt P06280). In words: Counterscreen for Glucocerebrosidase Inhibitors: qHTS Assay for Human alpha-Galactosidase at pH 4.5 (AID 992). Also: 0% is about no effect. Summed up:
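Concentration-response curves (0.7 nM to 77 uM final) were modeled with the Hill equation to give AC50. Reactions: 2 nM enzyme, 80 uM fluorogenic alpha-galactoside, pH 4.5 citric acid buffer, 20 min, room temperature.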
Background: A counterscreen serves to expose hits that act by an unwanted route or on another target.

Test [12] addresses alpha-glucosidase (Oryza sativa, rice) (UniProt Q653V4). In words: Counterscreen for Glucocerebrosidase Inhibitors: qHTS Assay for Rice alpha-Glucosidase at pH 5.0 (AID 997).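 Also: 0% = full activity with enzyme and -100% = basal without enzyme.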 The method in brief: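 Rice alpha-glucosidase (4 nM final) with 400 uM 4-methylumbelliferyl-alpha-D-glucopyranoside in citrate buffer pH 5.0, 20 min at room temperature, stopped at pH 10; fluorescence 365/440 nm, compounds 0.7 nM–77 uM, AC50 from Hill fits.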

The target in test [13] is DNA repair nuclease/redox regulator APEX1 (Homo sapiens) (UniProt P27695). In words: qHTS Validation Assay for Inhibitors of the Human Apurinic/apyrimidinic Endonuclease 1 (APE1) (AID 1705;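 also: TAMRA fluorescence gain over two minutes as APE1 cuts a quenched THF abasic duplex; % is scaled to controls: 0 for no effect and ±100 for the full control effect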). The method in brief: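 qHTS, 1536-well. APE1 + cpd 15 min RT → 50 nM TAMRA/BHQ-2 THF-abasic dsDNA substrate → kinetic fluorescence, 3 reads/60 s; delta(read3−read1) = reaction progress. No-enzyme buffer = negative control.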
Sequence of DNA repair nuclease/redox regulator APEX1 (Homo sapiens) (P27695 whole entry, looked up): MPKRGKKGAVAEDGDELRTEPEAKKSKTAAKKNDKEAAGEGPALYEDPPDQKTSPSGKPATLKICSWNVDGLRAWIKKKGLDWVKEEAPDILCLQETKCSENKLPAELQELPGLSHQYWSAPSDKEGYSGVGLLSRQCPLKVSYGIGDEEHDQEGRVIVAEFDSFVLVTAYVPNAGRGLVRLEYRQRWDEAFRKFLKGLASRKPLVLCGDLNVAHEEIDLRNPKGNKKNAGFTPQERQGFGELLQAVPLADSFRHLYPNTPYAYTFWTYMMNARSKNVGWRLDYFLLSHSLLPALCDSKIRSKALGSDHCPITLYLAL

A short description of test [14]: Counterscreen for APE1 Inhibitors: Fluorescent Dye Displacement Validation Assay (AID 1707).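 Also: plate controls were ThO with dsDNA and no compound for no effect and ThO without dsDNA for full effect.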 Summed up: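 Assay buffer: Tris-HCl pH7.5 with 50mM NaCl, 2 mM MgCl2, 0.01% Tween-20. Dye 250 nM, duplex 50 nM final. Readout: decrease in ThO endpoint fluorescence, 480 nm excitation, 540 nm emission.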
For test [15], the target named is Endonuclease 4 (Escherichia coli (strain K12)) (UniProt P0A6C1). Kind of test: Counterscreen for APE1 Inhibitors: qHTS Validation Assay for Inhibitors of Endonuclease IV (AID 1708). Also: % is scaled to controls: 0 for no effect and ±100 for the full control effect. Summed up:
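2 nM enzyme was preincubated with compounds for 15 min at room temperature in 50 mM Tris-HCl pH 7.5, 50 mM NaCl, 2 mM MgCl2, 1 mM DTT, 0.01% Tween-20. 50 nM THF-abasic TAMRA/BHQ-2 duplex substrate started the reaction.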

The nature of test [16]: qHTS for differential inhibitors of proliferation of Plasmodium falciparum line 7G8 (AID 1815).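 Also: parasite growth measured after three days of incubation; plate controls were vehicle wells for no effect and reference inhibitor wells for full effect.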
The nature of test [17]: qHTS for differential inhibitors of proliferation of Plasmodium falciparum line GB4 (AID 1816).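 Also: parasite growth measured after 72 h incubation; 0% = vehicle DMSO and -100% = reference inhibitor.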 Particulars: Potency: Plasmodium falciparum GB4 proliferation inhibition.
Test [18] is described as follows: qHTS for differential inhibitors of proliferation of Plasmodium falciparum line 3D7 (AID 1876).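 Also: parasite growth measured after three days of culture; 0% = vehicle wells and -100% = reference inhibitor wells.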
Test [19] in a line: qHTS for differential inhibitors of proliferation of Plasmodium falciparum line D10 (AID 1877).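 Also: parasites grown with compound for 72 h before DNA staining; plate controls were vehicle wells for no effect and reference inhibitor wells for full effect.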
The mark [20] stands for this setting: measured here: cell count channel max response.
The mark [21] stands for this setting: measured here: lipid channel max response.

Sequence of Alpha-galactosidase A (Homo sapiens) (P06280 whole entry, looked up): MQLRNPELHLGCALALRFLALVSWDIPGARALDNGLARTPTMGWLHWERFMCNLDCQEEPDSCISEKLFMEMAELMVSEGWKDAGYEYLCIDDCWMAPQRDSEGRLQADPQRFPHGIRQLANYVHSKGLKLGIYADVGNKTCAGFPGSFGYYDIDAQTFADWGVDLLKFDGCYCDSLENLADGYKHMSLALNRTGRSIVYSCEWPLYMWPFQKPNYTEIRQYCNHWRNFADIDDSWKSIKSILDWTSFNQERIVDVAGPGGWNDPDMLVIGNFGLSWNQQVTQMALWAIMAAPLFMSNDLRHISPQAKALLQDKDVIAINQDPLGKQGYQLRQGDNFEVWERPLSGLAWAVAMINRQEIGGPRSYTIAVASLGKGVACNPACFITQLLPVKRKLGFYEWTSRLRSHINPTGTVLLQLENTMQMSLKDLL

Consider `Cc1nnc(NS(=O)(=O)c2ccc(N)cc2)s1`, for which the Potency result in test [1], in test [2], in test [3], in test [4], in test [5] and in test [6] was “inactive” in each case. Moreover, the Potency entry in test [7], in [8] and in test [9] was “inactive” in each case. The results for the activity change, negative = inhibition in test [10] (at 25.7 µM (top of the series)) and in test [10] (at 57.5 µM (top of the series)) were 0.279% (inactive) and 7.74% (inactive), respectively. For the same compound, the max response in test [10] (setting [20]) was -3.37% and -1.8%; in test [10] (setting [21]) it was -7.15% and 7.76%.
As for `CCn1cc(C(=O)O)c(=O)c2cc(F)c(N3CCNCC3)cc21`, the activity change, negative = inhibition was 0.231% (inactive) in [10] (at 25.7 µM (top of the series)) and 8.94% (inactive) in test [10] (at 57.5 µM (top of the series)). Besides, the max response in test [10] (setting [20]) was -2.5% and 14.7%; in test [10] (setting [21]) it was -2.45% and 30%.
On to `COc1ccc2cc3[n+](cc2c1OC)CCc1cc2c(cc1-3)OCO2`, for which the Potency in test [5] was 31.6 µM (active); in test [6] it was 39.8 µM (active). Moreover, the Potency result in test [8] and in test [9] was “inactive” throughout.
`Cc1noc(NS(=O)(=O)c2ccc(N)cc2)c1C`: the Potency result in [1], in test [2], in test [3], in test [4], in test [5] and in test [6] was “inactive” in each case. Besides, the Potency result in [7], in test [8] and in test [9] was “inactive” in each case.
Take `Cc1ccnc2c1NC(=O)c1cccnc1N2C1CC1`: the Potency result in test [1], in [2], in test [3], in [4], in test [5] and in test [6] was “inactive” throughout. Further, the Potency result in [7], in test [8] and in test [9] was “inactive” throughout.
On to `CC(C)(Sc1cc(C(C)(C)C)c(O)c(C(C)(C)C)c1)Sc1cc(C(C)(C)C)c(O)c(C(C)(C)C)c1`, for which the activity change, negative = inhibition is -2.44% (inactive) in [10] (at 25.7 µM (top of the series)) and 6.58% (inactive) in [10] (at 57.5 µM (top of the series)). Moreover, the max response is 2.96% and 13.3% in test [10] (setting [20]); 1.97% and 25.1% in [10] (setting [21]).
With `O=C(O)c1cccnc1`, the activity change, negative = inhibition in test [10] (at 25.7 µM (top of the series)) is -4.1% (inactive); in [10] (at 57.5 µM (top of the series)), 5.73% (inactive). Besides, the max response in [10] (setting [20]) is -11.4% and 15.3%; in test [10] (setting [21]), -16.2% and 21.7%.
As to `NNC(=O)c1ccncc1`, the Potency result in [1], in test [2], in test [3], in test [4], in test [5] and in [6] was “inactive” each time. The Potency result in [7], in test [8] and in [9] was “inactive” in each case. Further, in test [10] (at 25.7 µM (top of the series)), the activity change, negative = inhibition is -0.316% (inactive). In addition, the max response is -8.98% in test [10] (setting [20]) and -8.54% in [10] (setting [21]).
Take `NC(=O)c1cccc(N)c1`: the compound was called inactive in [11], in test [12], in test [13], in test [14] and in test [15]. Besides, in [10] (at 57.5 µM (top of the series)), the activity change, negative = inhibition is 7.95% (inactive). In addition, the max response in test [10] (setting [20]) turned out to be 35.3%; in [10] (setting [21]), 59.1%. Also, the Potency entry in [16], in test [17], in test [18] and in [19] was “inactive” each time.
On to `NC(N)=NC(N)=NCCc1ccccc1`, for which the Potency result in test [1], in [2], in test [3], in test [5], in [6] and in test [7] was “inactive” each time. The Potency result in test [8] and in [9] was “inactive” throughout. In test [10] (at 25.7 µM (top of the series)), the activity change, negative = inhibition is -0.801% (inactive). The max response in [10] (setting [20]) turned out to be 4.96%; in test [10] (setting [21]) it was 5.89%.
